These results are taken from the supplement of paper PMC9262897, “Low-cost anti-mycobacterial drug discovery using engineered E. coli” (Nature Communications, 2022).

Assay in all cases: growth (OD600 after 10 h); higher = more growth (less inhibition)
For test [1], the system named is E. coli TESEC Alr+ wild-type control. As to conditions: compound 0.1 mM; raw OD600 reference: median of DMSO wells 0.241, cell-free background 0.041. On the procedure: (§1)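 TESEC Mtb Alr E. coli, or the Alr+ wild-type control, in 384-well plates with Prestwick library compounds at 0.1 mM and 1% DMSO, across arabinose induction levels of 1E3 to 1E7 nM. Growth is read as OD600 after 10 h at 37 °C in triplicate biological replicates.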

Test [2] concerns E. coli TESEC Mtb Alr. As to conditions: compound 0.1 mM. The method, then: as §1
For the next test, the system named is E. coli TESEC Mtb Asd. The conditions noted are these: compound 0.1 mM. The method, then: (§2)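 TESEC E. coli strains in which the native enzyme is deleted and replaced by arabinose-inducible Mtb Asd, DapB, CysH or TrpD, each grown in its selective medium. Strains were screened against the Prestwick library at 0.1 mM and 1% DMSO in 384-well format at low and high arabinose induction. Growth is read as OD600 after 10 h in triplicate.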

For a further test, the system named is E. coli TESEC Mtb DapB. As to conditions: compound 0.1 mM. The method, then: as §2
For test [3], the system named is E. coli TESEC Alr+ wild-type control. As to conditions: compound 0.1 mM; raw OD600 reference: median of DMSO wells 0.49, cell-free background 0.052. The method, then: (§3)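 TESEC Mtb Alr E. coli (ΔaraC ΔtolC ΔentC Δalr ΔdadX, arabinose-inducible Mtb Alr) or the Alr+ wild-type control strain, grown in defined M9-fructose medium without D-alanine in 96-well plates with Prestwick library compounds at 0.1 mM and 1% DMSO. Low Alr induction is 0.1 µM arabinose and high induction is 10 mM arabinose.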

Test [4] deals with E. coli TESEC Mtb Alr. As to conditions: compound 0.1 mM. On the procedure:
as §3
The source holds these as a separate data set.

Setting [5] is: arabinose 1000 nM, raw OD600 reference: median of DMSO wells 0.294, cell-free background 0.041.
Where [6] appears, read: arabinose 10000 nM, raw OD600 reference: median of DMSO wells 0.264, cell-free background 0.041.
[7] abbreviates: arabinose 100000 nM, raw OD600 reference: median of DMSO wells 0.201, cell-free background 0.041.
The mark [8] stands for this setting: arabinose 1000000 nM, raw OD600 reference: median of DMSO wells 0.193, cell-free background 0.041.
Setting [9] is: arabinose 10000000 nM, raw OD600 reference: median of DMSO wells 0.146, cell-free background 0.041.
Where [10] appears, read: arabinose induction (level): High, raw OD600 reference: median of DMSO wells 0.331, cell-free background 0.041.
[11] abbreviates: arabinose induction (level): Low, raw OD600 reference: median of DMSO wells 0.417, cell-free background 0.041.
Setting [12] is: arabinose induction (level): High, raw OD600 reference: median of DMSO wells […], cell-free background 0.041.
The mark [13] stands for this setting: arabinose induction (level): Low, raw OD600 reference: median of DMSO wells 0.227, cell-free background 0.041.
Setting [14] is: arabinose 100 nM, raw OD600 reference: median of DMSO wells 0.413, cell-free background 0.052.
Where [15] appears, read: arabinose 10000000 nM, raw OD600 reference: median of DMSO wells […], cell-free background 0.052.

Counter-ions that a name gives are not always drawn. ± gives the standard deviation of the averaged measurements.

Take `COc1ccc2c(c1)c(CC(=O)O)c(C)n2C(=O)c1ccc(Cl)cc1` [Indomethacin]: the growth in test [1] is 0.141 ± 0.0034; with E. coli TESEC Mtb Alr [2] (setting [5]) it was 0.186 ± 0.008; in the test on E. coli TESEC Mtb Alr [2] (setting [6]) it was 0.2 ± 0.0069; in the test on E. coli TESEC Mtb Alr [2] (setting [7]), 0.124 ± 0.0036; in the test on E. coli TESEC Mtb Alr [2] (setting [8]) it was 0.0963 ± 0.0012; in the test on E. coli TESEC Mtb Alr [2] (setting [9]) it was 0.105 ± 0.0024. The growth in the test with E. coli TESEC Mtb Asd (setting [10]) amounted to 0.172 ± 0.017; in the test on E. coli TESEC Mtb Asd (setting [11]), 0.196 ± 0.036; in the test on E. coli TESEC Mtb DapB (setting [12]) it was 0.156 ± 0.0079; in the test with E. coli TESEC Mtb DapB (setting [13]), 0.214 ± 0.073; in test [3], 0.392 ± 0.0071; in the test on E. coli TESEC Mtb Alr [4] (setting [14]), 0.366 ± 0.032. Also, in the test on E. coli TESEC Mtb Alr [4] (setting [15]), the growth amounted to 0.143 ± 0.0065.
With `CC(=O)S[C@@H]1CC2=CC(=O)CC[C@]2(C)[C@H]2CC[C@@]3(C)[C@@H](CC[C@@]34CCC(=O)O4)[C@H]12` [Spironolactone], the growth was determined as 0.121 ± 0.0068 in test [1]; 0.0986 ± 0.051 in the test with E. coli TESEC Mtb Alr [2] (setting [5]); 0.0753 ± 0.0019 with E. coli TESEC Mtb Alr [2] (setting [6]); 0.0921 ± 0.027 in the test with E. coli TESEC Mtb Alr [2] (setting [7]); 0.06897 ± 0.00051 in the test on E. coli TESEC Mtb Alr [2] (setting [8]); 0.112 ± 0.0019 in the test on E. coli TESEC Mtb Alr [2] (setting [9]). Further, the growth in the test with E. coli TESEC Mtb Asd (setting [10]) came out at 0.167 ± 0.021; in the test with E. coli TESEC Mtb Asd (setting [11]) it was 0.313 ± 0.041; in the test on E. coli TESEC Mtb DapB (setting [12]), 0.1363 ± 0.001; with E. coli TESEC Mtb DapB (setting [13]), 0.178 ± 0.018; in test [3], 0.331 ± 0.022; in the test on E. coli TESEC Mtb Alr [4] (setting [14]), 0.389 ± 0.026. This molecule had a growth in the test with E. coli TESEC Mtb Alr [4] (setting [15]) of 0.0959 ± 0.016.
As to `CN1CCCN(C(c2ccccc2)c2ccc(Cl)cc2)CC1` (configuration not stated) [Homochlorcyclizine dihydrochloride], the growth in test [1] was 0.189 ± 0.0068; with E. coli TESEC Mtb Alr [2] (setting [5]), 0.137 ± 0.082; in the test on E. coli TESEC Mtb Alr [2] (setting [6]) it was 0.169 ± 0.0051; in the test on E. coli TESEC Mtb Alr [2] (setting [7]), 0.09 ± 0.04; in the test on E. coli TESEC Mtb Alr [2] (setting [8]) it was 0.0532 ± 0.00092; with E. coli TESEC Mtb Alr [2] (setting [9]), 0.0545 ± 0.00056. Moreover, the growth in the test on E. coli TESEC Mtb Asd (setting [10]) was found to be 0.123 ± 0.011; with E. coli TESEC Mtb Asd (setting [11]), 0.152 ± 0.015; in the test on E. coli TESEC Mtb DapB (setting [12]) it was 0.169 ± 0.0068; in the test on E. coli TESEC Mtb DapB (setting [13]), 0.215 ± 0.039; in test [3], 0.498 ± 0.047; in the test on E. coli TESEC Mtb Alr [4] (setting [14]) it was 0.413 ± 0.0053. The molecule also registered a growth in the test with E. coli TESEC Mtb Alr [4] (setting [15]) of 0.118 ± 0.018.
In the case of `CC(=O)Oc1cccc2c1C(=O)c1c(OC(C)=O)cc(C(=O)O)cc1C2=O` [Diacerein], the growth in test [1] was found to be 0.122 ± 0.0032; in the test with E. coli TESEC Mtb Alr [2] (setting [5]), 0.136 ± 0.011; with E. coli TESEC Mtb Alr [2] (setting [6]), 0.161 ± 0.0033; in the test with E. coli TESEC Mtb Alr [2] (setting [7]) it was 0.0638 ± 0.0022; in the test on E. coli TESEC Mtb Alr [2] (setting [8]), 0.0904 ± 0.0041; in the test with E. coli TESEC Mtb Alr [2] (setting [9]) it was 0.0642 ± 0.005. In addition, the growth in the test on E. coli TESEC Mtb Asd (setting [10]) came to 0.224 ± 0.019; in the test with E. coli TESEC Mtb Asd (setting [11]), 0.348 ± 0.045; in the test on E. coli TESEC Mtb DapB (setting [12]), 0.208 ± 0.019; with E. coli TESEC Mtb DapB (setting [13]), 0.23 ± 0.015; in test [3], 0.087 ± 0.0013; in the test on E. coli TESEC Mtb Alr [4] (setting [14]), 0.0492 ± 0.00056. The growth with E. coli TESEC Mtb Alr [4] (setting [15]) is 0.0619 ± 0.0035.
